Shown are actives, neighbours in structure and some others; about 21% of the full set was active somewhere.
Sm TGR inh: qHTS Assay for the Inhibitors of Schistosoma Mansoni Peroxiredoxins; actives 3% (n = 360,000); purified TGR, DTNB reduction, TNB absorbance 405 nm; AID 485364, 2010; Schistosoma mansoni thioredoxin glutathione reductase (TGR), Q962Y6; Potency, µM (highest dose often 114 µM), usual class: inhibitors; further: nearly all actives have a fitted effect of over 60% in size
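TGR 20 nM + NADPH 100 uM (dispensed conc.), cpd preinc 15 min RT; start with NADPH (500 uM addition) then DTNB (15 mM addition). Kinetic TNB absorbance, 405 nm filter. Four-parameter Hill fit across titration.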
Pf growth 96h: Primary qHTS for delayed death inhibitors of the malarial parasite plastid, 96 hour incubation; P. falciparum luciferase reporter growth, 96 h; actives 6.9% (n = 320,000); AID 504834, 2011; Potency, µM (series often up to 28.7 µM), actives largely listed as inhibitors
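Readout is luminescence from an integrated firefly luciferase in P. falciparum. Red cells, 2% hematocrit and 0.05% parasitemia final, were cultured with compound through two parasite generations (96 hours) at 37 C, 5% CO2.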
Shiga inhibitor: A qHTS for Small Molecule Inhibitors of Shiga Toxin; actives 9.2% (n = 290,000); Vero cells, Shiga toxin protein synthesis inhibition reporter; inhibition, % at 38.7 µM; in the data active means inhibition mostly above about 28%, no sharp cut-off; inactive means mostly below about 43%
CHX counter: Cycloheximide Counterscreen for Small Molecule Inhibitors of Shiga Toxin. max response, %. cell reporter, cycloheximide protein synthesis inhibition counterscreen. actives 12% (n = 300,000); in the data active means max response mostly above about 13%, no sharp cut-off; inactive means mostly below about 14%; further: read at 38.3 µM for the half of the compounds with a filed dose
Pf growth 48h: Primary qHTS for delayed death inhibitors of the malarial parasite plastid, 48 hour incubation; Potency, µM (highest dose often 28.7 µM), most hits filed as inhibitors; P. falciparum luciferase growth in erythrocytes, 48 h; actives 5.9% (n = 310,000)
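Growth was read as firefly luciferase luminescence after a 48 h, 37 C, 5% CO2 exposure of compounds to reporter-bearing P. falciparum cultures (0.1% parasitemia, 2% hematocrit final) in Albumax-supplemented RPMI 1640.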
NS1 inh: qHTS Assay for Inhibitors of Influenza NS1 Protein Function; Potency, µM (top dose mostly 46.1 µM); actives 0.4% (n = 270,000); calls by dose curve; further: actives are rising curves; nearly all actives have a fitted effect of over 50% in size
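OD600 was taken as the measure of yeast growth restored by compound in an NS1-expressing S. cerevisiae strain. Cells had been washed out of glucose medium and diluted 1:100 into galactose -URA medium, pH 6.0.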
Hits are given with their value; i = inactive; ? = inconclusive; nt = no result shown; [ ] = remark or other dose. Unless noted, the call rests on the fitted dose curve; in most records, active means well fitted curve in the direction sought with a large enough effect; inconclusive means small, poorly fitted or top-dose-only effect, or another doubt; inactive means no such curve, though single readings can be large; an effect the other way counts as inactive or inconclusive.

SMILES	Sm TGR inh	Pf growth 96h	Shiga inhibitor	CHX counter	Pf growth 48h	NS1 inh
CCOC(=O)CNC(=O)CSc1nc(-c2ccccc2)ns1	i	i	i	i	i	nt
O=C(/C(Br)=C/Nc1cc(Cl)ccc1Cl)C(F)(F)F	22.4µM	i	i	i	i	i
Cc1cc(C)n(CC(O)COc2c(C)cccc2C)n1 (configuration not stated)	nt	i	i	i	?	i
O=C(c1ccco1)N1CCN(C(=S)Nc2ccc(F)c(Cl)c2)CC1	i	i	i	i	i	i
Cc1cccc(C)c1NC(=O)C1(N(Cc2ccco2)C(=O)c2ccccn2)CCCC1	i	i	i	i	i	i
CCOC(=O)c1sc(=S)n(-c2ccccc2)c1C	i	i	i	i	i	i
CN1c2ccc(Cl)cc2-c2nc(SCC(=O)NCc3ccc(F)cc3)ncc2S1(=O)=O	i	nt	nt	nt	nt	nt
COc1cc(C2C(=O)c3ccccc3C2=O)ccc1O	i	i	nt	59.1	i	i
CCOc1ccccc1-n1ccnc(NCc2ccc(F)cc2)c1=O	i	nt	nt	nt	nt	nt
CC(C)[C@H](NS(=O)(=O)c1ccccc1)C(=O)OCC(=O)Nc1ccc2c(c1)OCO2	i	i	i	i	i	i
CCCNC(=O)N(CCOC)CC1CCCN(C2Cc3ccccc3C2)C1 (configuration not stated)	i	?	nt	i	i	i
Cc1ccc(Cn2ccc(NC(=O)c3nn(C)cc3Cl)n2)cc1	i	i	91.6	38.5	i	i
CCCOc1ccc(C(=O)NNC(=S)NC(=O)c2cccs2)cc1	i	?	i	i	?	i
O=C(c1cc2ccccc2cc1O)N1CCN(c2ccc([N+](=O)[O-])cc2)CC1	i	?	nt	nt	6.6µM	nt
Cc1noc(C)c1S(=O)(=O)N(CC(=O)NCc1ccc(F)cc1)c1ccc(C(C)C)cc1	i	i	i	i	?	i
COc1ccc(C2=NCCn3nc4cc([N+](=O)[O-])ccc4c32)cc1	25µM	?	nt	nt	?	nt
CCC(C)(C)n1nnnc1C(c1ccc(OC)c(OC)c1)N1CCN(c2ccccc2)CC1 (configuration not stated)	50µM	i	i	i	?	i
CC(=O)Nc1ccc(/C=N/N2CCCCC2)cc1	i	i	116	44	i	nt
C/C(=N/NC(=O)c1ccccc1)c1ccc(NC(=O)C(F)(F)F)cc1	nt	i	135	43	i	i
COc1cc(C(CC(=O)N2CCCC2)c2c(OC)cc(OC)c3c(-c4ccccc4)cc(=O)oc23)cc(OC)c1OC (configuration not stated)	i	3.7µM	i	i	5.2µM	i
CC(C)CCCC(C)CCCC(C)CCCC(C)C(=O)O (configuration not stated)	nt	nt	i	i	nt	nt
Cc1ccc(-c2nc3ccccc3nc2NN)cc1	i	i	52.8	40.6	i	i
O=C(Nc1ccc2c(c1)CCC2)Nc1ccc2c(c1)OCO2	i	i	133.9	47.3	i	nt
CCOc1[nH]n(-c2ccccc2)c(=O)c1C=NCc1cccnc1	i	19µM	i	i	?	nt
Cc1c(C(=O)NCC2CCCO2)sc2nc(-c3ccc(F)cc3)cn12 (configuration not stated)	i	i	i	31.7	i	i
SMILES	Sm TGR inh	Pf growth 96h	Shiga inhibitor	CHX counter	Pf growth 48h	NS1 inh
Cc1nn(-c2ccccc2)c(C)c1/C=N/n1cnnc1	i	?	i	i	i	nt
CCOc1ccccc1NC(=O)CSC1=C(C#N)C(c2ccco2)C(C(=O)Nc2nc3ccccc3s2)=C(C)N1 (configuration not stated)	i	?	i	i	9.3µM	i
COc1ccccc1NC(=O)c1nn(-c2cccc(C(F)(F)F)c2)ccc1=O	i	?	i	i	i	i
CCOC(=O)c1cc(C)n(Cc2cccc(OC)c2OC)c1C	i	2.33µM	i	i	?	i
Cc1ccc(S(=O)(=O)NC(=O)NC(C)Cc2ccccc2)cc1 (configuration not stated)	i	i	i	19.8	i	i
O=C(CS(=O)(=O)c1c[nH]c2ccccc12)Nc1ccc2c(c1)OCCO2	i	i	45	38	i	i
CC(C)c1ccccc1NC(=O)COC(=O)c1ccc(Cl)c(S(=O)(=O)N2CCCCCC2)c1	i	i	i	i	i	i
CC(=O)Oc1c(Cl)cc(Cl)cc1/C=C/c1ccc2ccccc2n1	i	i	i	i	i	i
Cc1ccccc1SCCNC(=O)CCc1ccccc1	nt	i	28	i	i	i
Nc1ccccc1SC1CC(=O)N(c2ccc3c(c2)OCCO3)C1=O (configuration not stated)	i	i	69	38	i	i
Cc1nn(-c2ccccc2)c2sc(-c3nnc(SCC(=O)O)o3)cc12	i	?	i	i	nt	i

Screening data from PubChem BioAssay.
